PubChem BioAssay (NCATS)
Inconclusive results are not listed. Where a call stands in place of a potency, no number is given. Values without a mark were called inactive. Active and inactive are the calls of the source. Calls come from the whole dose curve; as a rule, active = well fitted inhibition curve with a large enough effect; inconclusive = small, poorly fitted or top-dose-only effect; inactive = flat fitted curve, though single readings scatter.

Legend:
[1] = qHTS profiling for inhibitors of Plasmodium falciparum proliferation (AID 504749); for all read-outs here: nearly all actives have a fitted effect of over 60% in size; details: P. falciparum in erythrocytes, SYBR Green DNA, 72 h; for activity, negative = inhibition: at 28.7 µM (top of the series)
In short: (§1)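 Fluorescence of SYBR Green-bound parasite DNA, read at 485/535 nm, served as the growth measure. Infected erythrocytes were cultured with compound 72 h; artemisinin (0.29 uM) and DMSO wells defined the normalization range.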

[2] = tested on: 3D7; assay: as above; details: P. falciparum in erythrocytes, SYBR Green DNA, 72 h; series mostly up to 28.7 µM
In short: as §1

[3] = tested on: 7G8; assay: as above; details: P. falciparum in erythrocytes, SYBR Green DNA, 72 h; series mostly up to 28.7 µM
In short: as §1

[4] = tested on: AA1029; assay: as above; details: P. falciparum in erythrocytes, SYBR Green DNA, 72 h; series mostly up to 28.7 µM
In short: as §1

[5] = tested on: AS120; assay: as above; details: P. falciparum in erythrocytes, SYBR Green DNA, 72 h; series mostly up to 28.7 µM
In short: as §1

[6] = tested on: ATS189; assay: as above; details: P. falciparum in erythrocytes, SYBR Green DNA, 72 h; series mostly up to 28.7 µM
In short: as §1

[7] = tested on: ATS95; assay: as above; details: P. falciparum in erythrocytes, SYBR Green DNA, 72 h; series mostly up to 28.7 µM
In short: as §1

[8] = tested on: C2A; assay: as above; details: P. falciparum in erythrocytes, SYBR Green DNA, 72 h; series mostly up to 28.7 µM
In short: as §1

[9] = tested on: CP185; assay: as above; details: P. falciparum in erythrocytes, SYBR Green DNA, 72 h; series mostly up to 28.7 µM
In short: as §1

[10] = tested on: CP191; assay: as above; details: P. falciparum in erythrocytes, SYBR Green DNA, 72 h; series mostly up to 28.7 µM
In short: as §1

[11] = tested on: CP192; assay: as above; details: P. falciparum in erythrocytes, SYBR Green DNA, 72 h; series mostly up to 28.7 µM
In short: as §1

[12] = tested on: CP194; assay: as above; details: P. falciparum in erythrocytes, SYBR Green DNA, 72 h; series mostly up to 28.7 µM
In short: as §1

[13] = tested on: CP201; assay: as above; details: P. falciparum in erythrocytes, SYBR Green DNA, 72 h; series mostly up to 28.7 µM
In short: as §1

[14] = tested on: CP203; assay: as above; details: P. falciparum in erythrocytes, SYBR Green DNA, 72 h; series mostly up to 28.7 µM
In short: as §1

[15] = tested on: CP211; assay: as above; details: P. falciparum in erythrocytes, SYBR Green DNA, 72 h; series mostly up to 28.7 µM
In short: as §1

[16] = tested on: CP215; assay: as above; details: P. falciparum in erythrocytes, SYBR Green DNA, 72 h; series mostly up to 28.7 µM
In short: as §1

[17] = tested on: CP217; assay: as above; details: P. falciparum in erythrocytes, SYBR Green DNA, 72 h; series mostly up to 28.7 µM
In short: as §1
Potency is the fitted concentration of half-maximal effect.

Compound | activity, negative = inhibition ([1]; parasite line A) [%] | Potency [2] | Potency [3] | Potency [4] | Potency [5] | Potency [6] | Potency [7] | Potency [8] | Potency [9] | Potency [10] | Potency [11] | Potency [12] | Potency [13] | Potency [14] | Potency [15] | Potency [16] | Potency [17] | activity, negative = inhibition ([1]; parasite line B) [%] | Potency ([1]; parasite line A) | Potency ([1]; parasite line B)
CCCCCCCC/C=C\CCCCCCCC(=O)O | 12.9 | inactive | inactive | inactive | inactive | inactive | inactive | inactive | inactive | inactive | inactive | inactive | inactive | inactive | inactive | inactive | inactive |  |  | 
CC(C)=O | -12.1 | inactive | inactive | inactive | inactive | inactive |  | inactive | inactive | inactive | inactive | inactive | inactive | inactive | inactive | inactive | inactive |  |  | 
O=S(=O)(O)c1cc(O)c2c(N=Nc3ccc(Nc4ccccc4)c4c(S(=O)(=O)O)cccc34)cc(S(=O)(=O)O)cc2c1 |  | inactive |  | inactive |  | inactive | inactive | inactive |  |  |  |  |  | inactive |  |  |  |  |  | 
O=C(O)c1cc(=O)c2c3nc4ccccc4oc-3cc(=O)c2[nH]1 | -19 | 14.1 µM (active) | 1.26 µM (active) | inactive |  | inactive | inactive | inactive | inactive | inactive | inactive | inactive | inactive | inactive | inactive | inactive | inactive | -11.6 |  | 
CCOc1ccc(N=Nc2ccc(N)cc2N)cc1 |  | inactive |  | inactive | inactive |  | inactive | inactive | inactive | inactive | inactive | inactive | inactive | inactive | inactive | inactive | inactive | 14.7 |  | 
CCOc1ccc2c(c1)C(C)=CC(C)(C)N2 | -19.3 |  | inactive | inactive | inactive | inactive | inactive | inactive | inactive | inactive | inactive | inactive | inactive | inactive | inactive |  | inactive | -4.99 |  | 
CC[C@@]1(O)C(=O)OCc2c1cc1n(c2=O)Cc2cc3c([N+](=O)[O-])cccc3nc2-1 |  | 5.01 µM (active) | 5.01 µM (active) | 7.08 µM (active) | 5.01 µM (active) | 7.94 µM (active) | 5.01 µM (active) | 7.94 µM (active) | 8.91 µM (active) | 11.2 µM (active) |  | 12 µM (active) |  |  |  | 13.5 µM (active) | 10 µM (active) |  | 4.47 µM (active) | 
O=C1CSC2(CCN(CCCN3c4ccccc4Sc4ccc(Cl)cc43)CC2)N1 | -17.8 |  | 11.2 µM (active) |  |  |  |  | inactive | inactive |  |  |  |  |  |  |  |  | -28.1 |  | 
CCN(CC)CCOc1ccc(-c2nc3cc(Cl)ccc3s2)cc1 |  |  | 11.2 µM (active) |  | inactive | inactive |  |  | inactive |  | inactive | inactive | inactive | inactive | inactive | inactive | inactive |  |  | 
CC(=O)Oc1cc(C)c(OC(C)=O)c2ccccc12 |  | 8.91 µM (active) | 5.01 µM (active) |  | 10 µM (active) |  |  | 11.2 µM (active) |  |  | 10.7 µM (active) |  |  |  |  |  |  |  |  | 
NC(=O)c1ncn(C2OC(CO)C(O)C2O)n1 (stereo not drawn) | -11.3 | inactive | 7.94 µM (active) | inactive | inactive | inactive | inactive |  | inactive | inactive | inactive | inactive | inactive | inactive | inactive | inactive | inactive | -20.5 |  | 
COc1cc(-c2ccc(-[n+]3nc(-c4ccccc4)nn3-c3ccc([N+](=O)[O-])cc3)c(OC)c2)ccc1-[n+]1nc(-c2ccccc2)nn1-c1ccc([N+](=O)[O-])cc1 |  | 11.2 µM (active) | 11.2 µM (active) | 11.2 µM (active) |  |  |  | 11.2 µM (active) | 10 µM (active) | 11.2 µM (active) | 19 µM (active) |  | 16.9 µM (active) |  | 13.5 µM (active) |  |  |  | 10 µM (active) | 11.2 µM (active)
O=C(Nc1ccc(Br)cc1)c1cc(Br)c(Br)s1 |  |  | 10 µM (active) |  |  |  |  |  |  |  |  |  |  | 16.9 µM (active) |  |  |  |  | 10 µM (active) | 
O=S(=O)(O)c1ccc2c(N=Nc3ccc(S(=O)(=O)O)c4ccccc34)c(O)c(S(=O)(=O)O)cc2c1 | -19.8 | inactive | inactive | inactive | inactive | inactive |  | inactive | inactive | inactive | inactive | inactive | inactive | inactive | inactive |  | inactive | -30 |  | 
